# Measured values published in the antibiotic and cytotoxicity screens of Wong et al. (2023).
# The campaign covered roughly 39,000 compounds. About 3,300 (8.5%) were called active. For the sample, actives were picked, then their nearest neighbours and some compounds at random.
# Test system: HepG2
# Assay: cytotoxicity call (relative viability < 0.9)
# Conditions: 10 µM
row,SMILES,cytotoxicity call
1,C[C@@H]1CN([C@@H](C)CO)C(=O)c2cc(NC(=O)Cc3ccccc3)ccc2O[C@@H](C)CCCCO[C@H]1CN(C)C(=O)C1CCCCC1,inactive
2,Cc1ccc2ncccc2c1,inactive
3,COc1ccc(S(=O)(=O)N(C)C[C@H]2OCCCC[C@@H](C)Oc3ccc(NC(=O)C4CCCCC4)cc3C(=O)N([C@H](C)CO)C[C@H]2C)cc1,inactive
4,C[C@@H]1CCCCO[C@@H](CN(C)Cc2ccc(C(F)(F)F)cc2)[C@H](C)CN([C@@H](C)CO)C(=O)c2cc(NC(=O)CCC(F)(F)F)ccc2O1,active
5,C[C@H](CO)N1C[C@H](C)[C@H](CN(C)S(C)(=O)=O)Oc2ccc(NC(=O)CCN3CCOCC3)cc2CC1=O,inactive
6,COCC(=O)N(C)C[C@H]1Oc2cc(-c3ccc(C#N)cc3)ccc2S(=O)(=O)N([C@H](C)CO)C[C@@H]1C,inactive
7,C[C@H]1CN([C@@H](C)CO)C(=O)c2cc(NC(=O)NC3CCCCC3)ccc2O[C@H]1CN(C)Cc1ccc(Oc2ccccc2)cc1,inactive
8,COc1ccc(NC(=O)N(C)C[C@H]2Oc3ccc(NC(=O)Nc4ccc(C(F)(F)F)cc4)cc3C(=O)N([C@H](C)CO)C[C@@H]2C)cc1,inactive
9,C[C@@H]1CN([C@H](C)CO)C(=O)c2c(c3ccccc3n2C)-c2ccccc2CO[C@H]1CN(C)C(=O)Nc1cccc(C(F)(F)F)c1,inactive
10,CO[C@@H]1CN(C)C(=O)c2cc(NC(=O)Nc3cccc(Cl)c3)ccc2OC[C@@H](C)N(C(=O)Nc2c(C)noc2C)C[C@@H]1C,inactive
11,C[C@@H]1CN([C@@H](C)CO)C(=O)c2cc(NS(=O)(=O)c3cccs3)ccc2O[C@H]1CN(C)Cc1ccncc1,inactive
12,Cc1cccc(-c2nc3ccccc3n2CCC(C)C)c1,inactive
13,CCCN(C)C[C@H]1OCCCC[C@H](C)Oc2ccc(NC(=O)Nc3ccc(C(F)(F)F)cc3)cc2C(=O)N([C@@H](C)CO)C[C@H]1C,active
14,C[C@@H](NC(=O)c1ccccc1)C(=O)NN,inactive
15,COCC(=O)N1C[C@H](C)[C@@H](OC)CN(C)C(=O)c2cc(NC(=O)Nc3ccccc3)ccc2OC[C@H]1C,inactive
16,COc1ccc(NC(=O)Nc2ccc3c(c2)C(=O)N([C@H](C)CO)C[C@H](C)[C@H](CN(C)Cc2ccccc2)OCCCC[C@H](C)O3)cc1,active
17,C[C@@H]1CN([C@@H](C)CO)C(=O)c2cc(NS(=O)(=O)c3ccc(F)cc3)ccc2O[C@@H](C)CCCCO[C@@H]1CN(C)C(=O)Nc1ccc(C(F)(F)F)cc1,active
18,Cc1ccc(S(=O)(=O)N(C)C[C@@H]2Oc3cc(C#Cc4ccncc4)ccc3S(=O)(=O)N([C@H](C)CO)C[C@@H]2C)cc1,active
19,COc1cc2ncnc(Nc3ccc(F)c(Cl)c3)c2cc1OCCCN1CCOCC1,active
20,C[C@@H]1CN([C@H](C)CO)C(=O)Cc2cc(NC(=O)Nc3ccc4c(c3)OCO4)ccc2O[C@H]1CN(C)Cc1ccc(C(F)(F)F)cc1,active
21,COc1ccc(NC(=O)Nc2ccc3c(c2)C(=O)N([C@@H](C)CO)C[C@H](C)[C@H](CN(C)Cc2ccccc2)OCCCC[C@H](C)O3)cc1,inactive
22,O=C(O)c1ccc(N[C@@H]2O[C@H](CO)[C@@H](O)[C@H](O)[C@H]2O)cc1,inactive
23,C[C@@H]1CN([C@H](C)CO)C(=O)CCCn2nncc2CO[C@@H]1CN(C)C(=O)Nc1ccnc(N2CCOCC2)c1,inactive

row,SMILES,cytotoxicity call
1,O=C(N[C@@H]1CC(=O)N(C2CC2)C1)C1CCC1,inactive
2,Cc1ccc(S(=O)(=O)N(C)C[C@H]2OCCCC[C@@H](C)Oc3ccc(NC(=O)NC4CCCCC4)cc3C(=O)N([C@H](C)CO)C[C@@H]2C)cc1,inactive
3,C[C@@H]1CCCCO[C@@H](CN(C)Cc2ccc(C(F)(F)F)cc2)[C@H](C)CN([C@@H](C)CO)C(=O)c2cc(NC(=O)Nc3ccc(F)cc3)ccc2O1,inactive
4,C[C@@H]1CCCCO[C@H](CN(C)S(=O)(=O)c2ccc(Cl)cc2)[C@H](C)CN([C@@H](C)CO)C(=O)c2cc(NC(=O)NC3CCCCC3)ccc2O1,inactive
5,C[C@@H]1CN([C@H](C)CO)C(=O)c2cc(NC(=O)C3CCCCC3)ccc2O[C@H]1CN(C)Cc1ccc(Oc2ccccc2)cc1,inactive
6,Cc1cc2n(c(=O)c1C(N)=O)CCO2,inactive
7,C=CC[C@@H](CC(=O)N(CCO)Cc1ccccc1)C(=O)N[C@H](COC(=O)[C@@H](CC=C)Cc1ccc(F)cc1)C(C)(C)C,inactive
8,c1coc(CNC[C@H]2Cn3nncc3CO2)c1,inactive
9,COc1ccc(S(=O)(=O)Nc2cccc3c2O[C@H](CN(C)C(=O)Nc2c(C)noc2C)[C@H](C)CN([C@H](C)CO)C3=O)cc1,inactive
10,C[C@@H]1CN([C@H](C)CO)C(=O)c2cc(NC(=O)CCC(F)(F)F)ccc2O[C@H]1CN(C)Cc1ccc(-c2ccccc2)cc1,active
11,C[C@H]1CCCCO[C@@H](CN(C)C(=O)c2ccccc2)[C@@H](C)CN([C@@H](C)CO)C(=O)c2cc(NC(=O)NC3CCCCC3)ccc2O1,inactive
12,C[C@H]1CN([C@@H](C)CO)C(=O)Cc2cc(NC(=O)NC3CCCCC3)ccc2O[C@@H]1CN(C)C(=O)Nc1cccc2ccccc12,inactive
13,COCC(=O)N1CC[C@]2(CC1)CN([C@@H](CO)c1c2c2ccc(cc2n1C)OC)C(=O)Cc1ccccc1,inactive
14,Cc1ccc(S(=O)(=O)N2CCOCC2)cc1NC(=O)CN1C(=O)CN(C)C1=O,inactive
15,COc1ccc(S(=O)(=O)N(C)C[C@H]2OCc3cn(nn3)CCCC(=O)N([C@H](C)CO)C[C@@H]2C)cc1,inactive
16,Cc1ccc(S(=O)(=O)Nc2ccc3c(c2)C(=O)N([C@H](C)CO)C[C@H](C)[C@H](CN(C)C(=O)CCC(F)(F)F)OCCCC[C@H](C)O3)cc1,inactive
17,C[C@@H]1CN([C@@H](C)CO)C(=O)c2cccc(NS(=O)(=O)c3ccccc3)c2O[C@@H]1CN(C)Cc1ccc(Cl)c(Cl)c1,inactive
18,C[C@@H]1CN([C@@H](C)CO)C(=O)Cc2cc(NC(=O)CCC(F)(F)F)ccc2O[C@@H]1CN(C)S(=O)(=O)c1ccccc1,active
19,Cc1noc(C)c1NC(=O)Nc1ccc2c(c1)C(=O)N([C@@H](C)CO)C[C@@H](C)[C@H](CN(C)C(=O)Nc1ccc(F)cc1)OCCCC[C@H](C)O2,inactive
20,COc1ccc(NC(=O)N(C)C[C@H]2OCCCC[C@H](C)Oc3ccc(NS(=O)(=O)c4ccc(C)cc4)cc3C(=O)N([C@H](C)CO)C[C@@H]2C)cc1,inactive
21,CC(C)NC(=O)Nc1ccc2c(c1)CC(=O)N([C@H](C)CO)C[C@@H](C)[C@H](CN(C)C(=O)NC1CCCCC1)O2,inactive
22,C[C@@H]1CN([C@@H](C)CO)S(=O)(=O)c2ccc(Br)cc2O[C@H]1CN(C)C(=O)C1CCCCC1,inactive
23,COc1ccccc1NC(=O)N(C)C[C@@H]1Oc2cc(Br)ccc2S(=O)(=O)N([C@@H](C)CO)C[C@@H]1C,inactive

row,SMILES,cytotoxicity call
1,CC(C)(C)[S@@](=O)N1Cc2cc(C(=O)N[C@H]3CCN(Cc4ccccc4)C3)nc(-c3cccc(-c4cccnc4)c3)c2[C@H]1CCO,inactive
2,C[C@@H]1CN([C@@H](C)CO)C(=O)Cc2cc(NC(=O)Nc3cccc4ccccc34)ccc2O[C@H]1CN(C)Cc1ccc(Cl)c(Cl)c1,inactive
3,NCCCN,inactive
4,Cc1noc(C)c1NC(=O)Nc1ccc2c(c1)C(=O)N([C@@H](C)CO)C[C@H](C)[C@@H](CN(C)Cc1ccc(Cl)c(Cl)c1)OCCCC[C@H](C)O2,inactive
5,COc1ccc(S(=O)(=O)Nc2ccc3c(c2)C(=O)N([C@H](C)CO)C[C@@H](C)[C@@H](CN(C)C(=O)CCC(F)(F)F)OCCCC[C@@H](C)O3)cc1,inactive
6,C[C@H](CO)N1C[C@H](C)[C@H](CN(C)C(=O)C2CCCCC2)OCCCC[C@H](C)Oc2ccc(NC(=O)c3ccccc3)cc2C1=O,inactive
7,O=C(O[C@@H]1O[C@H]2COC(=O)c3cc(O)c(O)c(O)c3-c3c(cc(O)c(O)c3O)C(=O)O[C@@H]([C@H]1O)[C@@H]2O)c1cc(O)c(O)c(O)c1,inactive
8,COCCOC(=O)N1C(=O)[C@@]2(c3cc(C#Cc4ccc(OC)cc4)ccc31)[C@H](C(=O)N1CCCCCCC1)[C@H]1C(=O)O[C@H](c3ccccc3)[C@H](c3ccccc3)N1[C@@H]2c1ccc(O)cc1,inactive
9,C[C@H]1CN([C@@H](C)CO)C(=O)c2cccc(NC(=O)Nc3ccc4c(c3)OCO4)c2O[C@@H]1CN(C)Cc1ccc(C(=O)Nc2ccccc2N)cc1,inactive
10,CC(C)=CCCC(C)=CCC1=C(C)C(=O)c2ccccc2C1=O,inactive
11,C[C@@H]1CN([C@@H](C)CO)C(=O)Cc2cc(NS(=O)(=O)c3ccc(Cl)cc3)ccc2O[C@@H]1CN(C)Cc1ccc(C(=O)Nc2ccccc2N)cc1,inactive
12,C[C@@H]1CN([C@H](C)CO)C(=O)c2cc(NC(=O)c3ccccc3)ccc2O[C@@H](C)CCCCO[C@@H]1CN(C)Cc1ccc(Cl)c(Cl)c1,active
13,O=C1OC(=O)[C@H]2[C@@H]1[C@H]1CC[C@H]2O1,active
14,CCCCOC(=O)c1ccc(O)cc1,inactive
15,CO[C@@]1(C2=NCCN2)COc2ccccc2O1,inactive
16,Cl.Cl.OCCN1CCN(CCCN2c3ccccc3Sc3ccc(C(F)(F)F)cc32)CC1,active
17,C[C@H](CO)N1C[C@H](C)[C@@H](CN(C)Cc2ccc(Cl)c(Cl)c2)Oc2c(NC(=O)Nc3ccccc3)cccc2C1=O,inactive
18,Nc1ccn[nH]1,inactive
19,C[C@@H]1CN([C@H](C)CO)C(=O)c2cc(NS(=O)(=O)c3ccccc3)ccc2O[C@H]1CN(C)C(=O)Nc1cccc2ccccc12,inactive
20,Oc1cc(O)c2cc(O)c(-c3ccc(O)c(O)c3)[o+]c2c1.[Cl-],inactive
21,CC(C)C#Cc1cnc2c(c1)C(=O)N([C@@H](C)CO)C[C@@H](C)[C@@H](CN(C)C(=O)c1ccc3c(c1)OCO3)O2,inactive
22,C[C@@H]1CN([C@H](C)CO)C(=O)c2cc(NS(=O)(=O)c3ccc(F)cc3)ccc2O[C@@H]1CN(C)Cc1ccc(-c2ccccc2)cc1,active
23,NCCn1nc([C@H]2CCN(C(=O)c3csc4c3CCCC4)C2)c2nccnc21,inactive
